# Measured values published in PubChem BioAssay (Tox21).
# Activity calls are given as the source filed them. Calls follow the shape of the dose curve; as a rule, active = well fitted curve in the direction sought with a large enough effect in the repeat runs; inconclusive = weak or mixed curves; inactive = flat fitted curve, though single readings scatter.
# Assay: qHTS assay to test for compound auto fluorescence at 535 nm (green) in HepG2 cells (AID 720675)
# Settings: green autofluorescence 485/535 nm, 1 h; series mostly up to 91.3 µM
# From the text: National Center for Advancing Translational Sciences [NCATS]
# NIH Chemical Genomics Center [NCGC]
# U.S. Environmental Protection Agency [EPA]
# National Institutes of Environmental Health Sciences [NIEHS]
# National Toxicology Program [NTP]
# U.S. Food and Drug Administration [FDA]
# Compound auto fluorescence often interferes with screening of the compound library against various biological targets and signaling pathways. Some of these compounds may have fluorophoric properties. Such properties may interfere with the assay outputs resulting in false positives and/or negatives. To decrease such complications and ensure the compound activities are relevant in terms of biological response, the Tox21 10K compound library was screened for auto fluorescence.
# From the fluorophores used as reporter signals in our screening assays, the auto fluorescence equivalencies of compounds against three fluorophores have been evaluated: Triamterene, Fluorescein and Rose Bengal sodium for blue, green and red fluorescence, respectively. The fluorescence intensities were measured using Excitation/Emission wavelengths at 405/460nm, 485/535nm and 540/590nm for blue, green and red labels, respectively. This assay includes the green fluorescence data.
# Tox21 Assay Protocol Summary:
# 2,000 HepG2 cells in 5 uL of culture medium (MEM containing 10% FBS) per well were dispensed into black wall/clear bottom 1536-well plates using a Multidrop Combi Dispenser (ThermoFisher Scientific, Waltham, MA). The assay plates were incubated overnight at 37 C to allow cell attachment to the well bottom, followed by the transfer of 23 nL compound or DMSO vehicle by a pintool work station (Kalypsys , San Diego, CA). After the assay plates were incubated for 1 hr at 37 C and 5% CO2, fluorescence intensities in the assay plates were measured by an Envision (PerkinElmer, Shelton, CT) plate reader using three labels for measuring blue, green and red fluorescence at […] 460, 535 and 590 nm respectively.
row,Compound,outcome
1,O=[N+]([O-])c1c(Cl)c(Cl)c(Cl)c(Cl)c1Cl,inactive
2,CC(C)Oc1cc(-n2nc(C(C)(C)C)oc2=O)c(Cl)cc1Cl,inactive
3,C=CCc1ccc(OC)cc1,inactive
4,Cc1cc(C)cc(C)c1,inactive
5,COP(=S)(OC)Oc1cc(Cl)c(Cl)cc1Cl,inactive
6,CN(C)c1ccc(C(=O)c2ccc(N(C)C)cc2)cc1,inactive
7,O=P(O)(O)CCCl,inactive
8,COC(=O)c1sccc1S(=O)(=O)NC(=O)Nc1nc(C)nc(OC)n1,inactive
9,Nc1ccc(Cl)c(Cl)c1,inactive
10,CCN(CC)C(=O)/C(Cl)=C(\C)OP(=O)(OC)OC,inactive
11,CCC(C)c1cc([N+](=O)[O-])cc([N+](=O)[O-])c1O (stereo not given),inactive
12,C=CCc1ccc2c(c1)OCO2,inactive
13,CC(C)=CC1C(C(=O)OCc2coc(Cc3ccccc3)c2)C1(C)C (stereo not given),inactive
14,c1cc(OCC2CO2)ccc1Cc1ccc(OCC2CO2)cc1 (stereo not given),inactive
15,O=[N+]([O-])c1ccc(O)c([N+](=O)[O-])c1,inactive
16,CCCCN(CC)c1c([N+](=O)[O-])cc(C(F)(F)F)cc1[N+](=O)[O-],inactive
17,Cc1ccc2c(c1N)C(=O)c1ccccc1C2=O,inactive
18,C=C(C)C(=O)OCC1CO1 (stereo not given),inactive
19,NNC(N)=S,inactive
20,NNC(=S)NN,inactive

row,Compound,outcome
1,ClC1C(Cl)C(Cl)C(Cl)C(Cl)C1Cl (stereo not given),inactive
2,O=C(O)CC[N+](=O)[O-],inactive
3,CN(C)C(=O)Nc1ccc(Cl)cc1,inactive
4,CC(C)(c1cc(Cl)c(O)c(Cl)c1)c1cc(Cl)c(O)c(Cl)c1,inactive
5,S=C1NCCN1,inactive
6,CC(C)NC(C)C,inactive
7,CCOC(=S)S,inactive
8,COP(=O)(OC)OC,inactive
9,Oc1cc(Cl)ccc1Oc1ccc(Cl)cc1Cl,inactive
10,C#CCOS(=O)OC1CCCCC1Oc1ccc(C(C)(C)C)cc1 (stereo not given),inactive
11,CC(C)(C)c1ccccc1O,inactive
12,CCCCCCCCOC(=O)c1ccccc1C(=O)OCCCCCCCC,inactive
13,C[C@]12CCC(=O)C(O)=C1CC[C@@H]1[C@@H]2CC[C@]2(C)C(=O)CC[C@@H]12,inactive
14,NCc1cccnc1,inactive
15,N#CCCCl,inactive
16,Nn1cnnc1,inactive
17,CCOC(=O)C(C)OC(=O)c1cc(Oc2ccc(C(F)(F)F)cc2Cl)ccc1[N+](=O)[O-] (stereo not given),inactive
18,Clc1nc(Cl)nc(Cl)n1,inactive
19,O=[N+]([O-])c1cccc2ccccc12,inactive
20,CCCCC(CC)COC(=O)c1ccc(C(=O)OCC(CC)CCCC)c(C(=O)OCC(CC)CCCC)c1 (stereo not given),inactive
